Consider eleven compounds from PubChem BioAssay (NCATS).

Records with an inconclusive call do not appear. Activity calls are given as the source filed them. Unless noted, calls follow the shape of the dose curve; as a rule, active = well fitted cell-killing curve with a large enough effect; inconclusive = small, poorly fitted or top-dose-only effect; inactive = flat fitted curve, though single readings scatter.

Test [1] in a line: Cell Viability - LYMP2-020 (AID 986).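 Also: series mostly up to about 92 µM; cells exposed to compound for 24 h at 37 °C; plate controls were DMSO only for no effect and tetraoctylammonium bromide at 92 µM for full effect; nearly all actives have a fitted effect of over 55% in size.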 The gist of the method: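 Seed 2500 cells per well and incubate 5 hr at 37 C. Add compounds at a concentration series and incubate 24 hr at 37 C. Add CellTiter-Glo, wait 30 min at RT, read luminescence, and fit a Hill curve for AC50.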
A short description of test [2]: Cell Viability - LYMP2-022 (AID 987).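 Also: 0% = DMSO alone and full effect = tetraoctylammonium bromide at 92 µM; nearly all actives have a fitted effect of over 55% in size.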 An outline of the steps:
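Cells were seeded at 2500 per well, rested 5 hr at 37 C, and treated with titrated compounds for 24 hr at 37 C. Cellular ATP was then quantified by luciferase luminescence, and AC50 values were derived from Hill-modelled concentration-response curves.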

Test [3] in a line: Cell Viability - LYMP2-024 (AID 988). Also: nearly all actives have a fitted effect of over 60% in size. Also: potency is read from the fitted curve at half-maximal effect. The gist of the method:
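qHTS cytotoxicity, human lymphoblastoid line, complete medium; 24 h cpd treatment, 37 C; CellTiter-Glo ATP luminescence readout; tetraoctylammonium bromide positive control; AC50 via Hill fit.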

Test [4] is described as follows: Cell Viability - LYMP2-026 (AID 989).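 Also: cells exposed to compound for 24 h at 37 °C; % is scaled to controls: 0 for no effect and ±100 for the full control effect; nearly all actives have a fitted effect of over 50% in size.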 An outline of the steps:
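Cells are seeded at 2500 per well and held 5 hr at 37 C. Compounds are added in concentration series for 24 hr, then CellTiter-Glo reagent is applied and luminescence read.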

The nature of test [5]: Cell Viability - LYMP1-002 - Assay at 24 hr (AID 993). Also: % is scaled to controls: 0 for no effect and ±100 for the full control effect. The gist of the method: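 Acute toxicity is measured as concentration-dependent loss of cellular ATP in a human lymphoblastoid line (Coriell LYMP1-002) after 24 h treatment in complete medium. ATP is quantified by luciferase luminescence and AC50 derived by Hill modelling.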
Test [6] is described as follows: Cell Viability - LYMP1-002 - Assay at 40 hr (AID 994). Also: nearly all actives have a fitted effect of over 60% in size. Also: potency is read from the fitted curve at half-maximal effect. The gist of the method: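 Cells are plated at 2500 per well and rested 5 hr at 37 C. Compounds are added and incubated 40 hr at 37 C. CellTiter-Glo reagent is added for 30 min at room temperature before luminescence is read.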
Test [7] in a line: qHTS Assay for Identification of Small Molecule Inducers of Hypoxia Response (AID 2120; active = well fitted curve in the direction sought with a large enough effect in the signal ratio, with a control signal flat, not every such curve was filed as active; the % refers to the signal ratio; also: 0% is about no effect). An outline of the steps:
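Cell-based qHTS for reporter induction: hypoxia response element controlled beta-lactamase in ME-180 cells. Compounds incubated 17 h at 37 degrees C; activity from blue/green (460/530 nm) ratio, inducers ranked by AC50.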

Test [8] deals with Glucocorticoid receptor (Homo sapiens) (UniProt P04150). The test is described as follows: qHTS assay for small molecule antagonists of glucocorticoid receptor signaling (AID 588533; active = well fitted inhibition curve with a large enough effect in the signal ratio, with a control signal flat, not every such curve was filed as active; the % refers to the signal ratio;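 also: cells stimulated with 2 nM dexamethasone as agonist; % is scaled to controls: 0 for no effect and ±100 for the full control effect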). An outline of the steps: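 Antagonist-mode qHTS: compound titrations added to GRE-bla HeLa cells, then dexamethasone 2 nM final; 18 h, 37 C. CCF4 FRET fluorescence normalized to dexamethasone and DMSO; IC50 from Hill fit.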
Glucocorticoid receptor (Homo sapiens), sequence (P04150 whole entry, looked up): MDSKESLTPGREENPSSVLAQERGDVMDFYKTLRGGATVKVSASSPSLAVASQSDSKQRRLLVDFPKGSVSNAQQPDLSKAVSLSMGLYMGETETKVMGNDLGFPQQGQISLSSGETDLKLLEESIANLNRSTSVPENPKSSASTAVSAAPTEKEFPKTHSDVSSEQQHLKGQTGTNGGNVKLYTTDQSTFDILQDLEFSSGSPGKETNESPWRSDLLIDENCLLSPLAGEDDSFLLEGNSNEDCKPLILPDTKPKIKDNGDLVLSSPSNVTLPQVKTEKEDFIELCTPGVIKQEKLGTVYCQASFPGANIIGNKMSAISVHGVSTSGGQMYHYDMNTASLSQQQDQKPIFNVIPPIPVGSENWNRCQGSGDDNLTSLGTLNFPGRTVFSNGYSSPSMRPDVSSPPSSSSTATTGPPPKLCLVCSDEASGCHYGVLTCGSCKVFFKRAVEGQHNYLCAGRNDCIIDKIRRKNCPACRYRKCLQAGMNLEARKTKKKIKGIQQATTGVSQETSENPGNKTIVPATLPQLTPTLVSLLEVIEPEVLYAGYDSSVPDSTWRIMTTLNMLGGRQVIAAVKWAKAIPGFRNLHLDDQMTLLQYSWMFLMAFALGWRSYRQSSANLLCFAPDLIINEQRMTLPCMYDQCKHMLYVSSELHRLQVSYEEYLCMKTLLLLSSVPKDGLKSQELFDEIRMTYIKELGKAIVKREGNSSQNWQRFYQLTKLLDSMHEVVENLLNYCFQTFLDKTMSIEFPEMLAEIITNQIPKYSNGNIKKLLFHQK

The nature of test [9]: qHTS assay for small molecule antagonists of peroxisome proliferator-activated receptor delta signaling (AID 588535; active = well fitted inhibition curve with a large enough effect in the signal ratio, with a control signal flat, not every such curve was filed as active; the % refers to the signal ratio;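 as to max response: cells co-treated with a PPAR-delta agonist as stimulator during compound exposure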). As to conditions: HEK293T PPARd-UAS-bla, beta-lactamase FRET ratio, 18 h; 460 nm channel. An outline of the steps:
(§1)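 Inhibition of PPAR-delta response element-driven beta-lactamase expression is measured in HEK293T cells exposed to a compound titration series for 18 hrs at 37 C. Half-maximal inhibition comes from Hill equation fitting.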

Test [10] deals with Peroxisome proliferator-activated receptor delta (Homo sapiens) (UniProt Q03181). The test is described as above. The gist of the method:
as §1

Test [11] deals with Peroxisome proliferator-activated receptor gamma (Homo sapiens) (UniProt P37231). The test is described as follows: qHTS assay for small molecule antagonists of peroxisome proliferator-activated receptor gamma signaling (AID 588537; active = well fitted inhibition curve with a large enough effect in the signal ratio, with a control signal flat, not every such curve was filed as active; the % refers to the signal ratio;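 also: reporter cells co-stimulated with 50 nM rosiglitazone agonist during compound treatment; % of control where 0% means no effect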). An outline of the steps: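 Compounds are tested as concentration series for inhibition of rosiglitazone-driven (50 nM) reporter expression in GeneBLAzer PPAR-gamma-UAS-bla HEK293 cells. After 16 h at 37 C, CCF4 substrate is added for 2 h at room temperature and blue/green fluorescence is measured.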
Peroxisome proliferator-activated receptor gamma (Homo sapiens), sequence (P37231 whole entry, looked up): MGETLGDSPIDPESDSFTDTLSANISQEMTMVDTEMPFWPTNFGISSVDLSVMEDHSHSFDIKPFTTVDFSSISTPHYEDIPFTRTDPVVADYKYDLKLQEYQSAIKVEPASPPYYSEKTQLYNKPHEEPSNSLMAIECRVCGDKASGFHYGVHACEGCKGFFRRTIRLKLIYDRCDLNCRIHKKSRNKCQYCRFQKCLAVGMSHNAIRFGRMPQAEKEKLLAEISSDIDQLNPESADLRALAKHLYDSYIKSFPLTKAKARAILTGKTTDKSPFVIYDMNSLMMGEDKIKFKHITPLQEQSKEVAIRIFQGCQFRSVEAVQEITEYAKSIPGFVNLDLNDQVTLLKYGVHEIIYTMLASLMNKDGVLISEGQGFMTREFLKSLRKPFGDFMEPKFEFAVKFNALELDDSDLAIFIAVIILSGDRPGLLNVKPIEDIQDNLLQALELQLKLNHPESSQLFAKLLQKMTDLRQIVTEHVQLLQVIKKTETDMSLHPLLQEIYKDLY

Test [12] deals with Vitamin D3 receptor (Homo sapiens) (UniProt P11473). The test is described as follows: qHTS assay for small molecule antagonists of vitamin D receptor signaling (AID 588541; calls by dose curve;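 also: receptor activated by calcitriol during compound treatment; series mostly up to about 77 µM; % is scaled to controls: 0 for no effect and ±100 for the full control effect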). The gist of the method:
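VDR-UAS-bla HEK293T cells (2000/well, 2% charcoal-stripped FBS) were treated with titrated compounds plus 1-alpha,25-dihydroxyvitamin D3 (50 nM or 3 nM final) for 16 h at 37 C. CCF4 beta-lactamase fluorescence was read; Hill fits gave IC50.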

For test [13] the target is unchanged. The experiment in a line: qHTS assay for small molecule agonists of vitamin D receptor signaling (AID 588543; calls by dose curve;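 also: 0% = DMSO basal and 100% = reference agonist control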). An outline of the steps: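 β-lactamase reporter, VDR-UAS-bla HEK293T, agonist mode. Cells plated 5 h at 37 °C, compound titration 16 h at 37 °C, CCF4 dye 2 h RT, ratio 460/530 nm. Hill fit → EC50, efficacy vs 50 nM 1α,25-(OH)2D3.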
For test [14], the target named is Peroxisome proliferator-activated receptor gamma (Homo sapiens) (UniProt P37231). The experiment in a line: qHTS assay for small molecule agonists of peroxisome proliferator-activated receptor gamma signaling (AID 588536; active = well fitted curve in the direction sought with a large enough effect in the signal ratio, with a control signal flat, not every such curve was filed as active; the % refers to the signal ratio;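 also: 0% = DMSO basal wells and 100% = rosiglitazone at 2 µM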). An outline of the steps: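 This is an agonist-mode beta-lactamase reporter assay in HEK293 PPAR-gamma-UAS-bla cells with 1% charcoal/dextran FBS. Compound titrations ran 16 h at 37 C before CCF4 detection. EC50 and efficacy are Hill fits scaled to 2 uM rosiglitazone (100%) and DMSO basal.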

Test [15] addresses Glucocorticoid receptor (Homo sapiens) (UniProt P04150). The experiment in a line: qHTS assay for small molecule agonists of glucocorticoid receptor signaling (AID 588532; active = well fitted curve in the direction sought with a large enough effect in the signal ratio, with a control signal flat; the % refers to the signal ratio;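 also: 100% = dexamethasone at 0.1 µM and 0% = DMSO only wells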). Conditions: HeLa MMTV-bla, beta-lactamase ratio, agonist, 18 h; stronger effect = higher value; percent of dexamethasone control, DMSO zero. The gist of the method: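 MMTV-bla HeLa, beta-lactamase reporter; medium with 1% charcoal/dextran-stripped FBS; cpds up to 92 uM, 18 h, 37 C; CCF4 readout 460/530 nm; Hill fit → EC50, efficacy vs 0.1 uM dexamethasone = 100%.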

Test [16] concerns the target Bile acid receptor (Homo sapiens) (UniProt Q96RI1). The test is described as follows: qHTS assay for small molecule antagonists of farnesoid X receptor signaling (AID 588526; calls by dose curve; also: % is scaled to controls: 0 for no effect and ±100 for the full control effect). The gist of the method:
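Concentration-response titrations were fitted to the Hill equation for half-maximal inhibition and maximal response, with data normalised to 50 uM chenodeoxycholic acid and DMSO control wells. Cells: FXR-UAS-bla HEK293T, dialyzed FBS.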

The target of test [17] is Estrogen receptor (Homo sapiens) (UniProt P03372). The test is described as follows: qHTS assay for small molecule antagonists of estrogen receptor alpha signaling (AID 588513; active = well fitted curve in the direction sought with a large enough effect in the signal ratio, with a control signal flat, not every such curve was filed as active; the % refers to the signal ratio; also: % is scaled to controls: 0 for no effect and ±100 for the full control effect). An outline of the steps: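 Beta-lactamase reporter, antagonist mode, HEK 293 GripTite cells; 0.5nM E2 stimulus, 18 h, 37 C; CCF4 dye 2 h RT; fluorescence. IC50 and efficacy from Hill fits, normalized to E2 and DMSO.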
Estrogen receptor (Homo sapiens), sequence (P03372 whole entry, looked up): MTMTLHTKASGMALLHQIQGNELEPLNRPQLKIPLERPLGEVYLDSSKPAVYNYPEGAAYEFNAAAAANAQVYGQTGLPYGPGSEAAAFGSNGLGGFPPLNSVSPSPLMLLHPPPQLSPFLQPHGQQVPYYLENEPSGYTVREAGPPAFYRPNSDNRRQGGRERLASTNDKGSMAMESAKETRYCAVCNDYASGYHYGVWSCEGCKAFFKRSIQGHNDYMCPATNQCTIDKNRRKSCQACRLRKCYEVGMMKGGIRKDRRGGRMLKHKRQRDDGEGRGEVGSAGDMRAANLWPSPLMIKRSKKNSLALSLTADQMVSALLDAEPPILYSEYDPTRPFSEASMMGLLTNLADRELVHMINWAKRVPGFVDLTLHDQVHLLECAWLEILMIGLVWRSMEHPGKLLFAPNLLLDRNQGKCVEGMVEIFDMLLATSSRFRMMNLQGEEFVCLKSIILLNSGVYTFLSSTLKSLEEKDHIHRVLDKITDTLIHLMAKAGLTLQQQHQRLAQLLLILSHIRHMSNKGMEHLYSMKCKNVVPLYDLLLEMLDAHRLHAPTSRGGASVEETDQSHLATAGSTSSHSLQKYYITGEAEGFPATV

Test [18] deals with Androgen receptor (Homo sapiens) (UniProt P10275). The test is described as follows: qHTS assay for small molecule agonists of androgen receptor signaling (AID 588515; active = well fitted curve in the direction sought with a large enough effect in the signal ratio, with a control signal flat; the % refers to the signal ratio; also: % is scaled to controls: 0 for no effect and ±100 for the full control effect). Conditions: AR-UAS-bla HEK293, beta-lactamase ratio, agonist 16 h; stronger effect = higher value. The gist of the method:
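Stimulation of an AR-responsive β-lactamase reporter in GripTite HEK293 cells was measured after 16 h compound exposure at 37 °C, via CCF4 fluorescence after 2 h RT. EC50 from Hill fits, normalized to R1881 at 30 nM.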

For test [19] the target is unchanged. The experiment in a line: qHTS assay for small molecule antagonists of androgen receptor signaling (AID 588516; active = well fitted curve in the direction sought with a large enough effect in the signal ratio, with a control signal flat, not every such curve was filed as active; the % refers to the signal ratio; also: % is scaled to controls: 0 for no effect and ±100 for the full control effect). An outline of the steps: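 HEK293 AR-UAS-bla cells, 10% dialyzed FBS medium; cpd titration + R1881 10 nM final, 16 h 37 C; CCF4 2 h RT; FRET ratio; IC50/efficacy via Hill fit.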

Bile acid receptor (Homo sapiens), sequence (Q96RI1 whole entry, looked up): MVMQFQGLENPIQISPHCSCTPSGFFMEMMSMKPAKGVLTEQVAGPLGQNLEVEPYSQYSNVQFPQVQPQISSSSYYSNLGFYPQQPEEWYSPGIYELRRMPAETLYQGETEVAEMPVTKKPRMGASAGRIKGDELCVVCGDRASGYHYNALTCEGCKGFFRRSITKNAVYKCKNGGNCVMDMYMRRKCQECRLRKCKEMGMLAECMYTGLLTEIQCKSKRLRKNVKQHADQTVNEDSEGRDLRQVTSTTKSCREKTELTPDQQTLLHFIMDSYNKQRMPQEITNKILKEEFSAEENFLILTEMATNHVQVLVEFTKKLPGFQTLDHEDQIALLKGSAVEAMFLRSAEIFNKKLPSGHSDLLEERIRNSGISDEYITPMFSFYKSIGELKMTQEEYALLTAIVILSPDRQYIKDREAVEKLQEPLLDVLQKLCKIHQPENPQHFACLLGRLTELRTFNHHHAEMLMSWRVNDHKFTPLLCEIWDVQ
Peroxisome proliferator-activated receptor delta (Homo sapiens), sequence (Q03181 whole entry, looked up): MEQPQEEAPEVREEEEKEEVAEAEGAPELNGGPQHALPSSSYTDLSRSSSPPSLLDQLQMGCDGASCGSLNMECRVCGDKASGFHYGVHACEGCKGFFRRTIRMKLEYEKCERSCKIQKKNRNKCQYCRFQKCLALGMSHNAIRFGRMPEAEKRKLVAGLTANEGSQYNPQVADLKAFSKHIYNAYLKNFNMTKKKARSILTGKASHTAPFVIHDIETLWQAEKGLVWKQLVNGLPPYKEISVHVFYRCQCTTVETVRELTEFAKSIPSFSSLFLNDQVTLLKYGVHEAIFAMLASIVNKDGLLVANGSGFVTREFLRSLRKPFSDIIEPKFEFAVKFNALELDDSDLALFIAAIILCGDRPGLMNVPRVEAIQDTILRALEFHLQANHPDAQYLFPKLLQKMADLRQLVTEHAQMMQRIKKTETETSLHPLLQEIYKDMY
Vitamin D3 receptor (Homo sapiens), sequence (P11473 whole entry, looked up): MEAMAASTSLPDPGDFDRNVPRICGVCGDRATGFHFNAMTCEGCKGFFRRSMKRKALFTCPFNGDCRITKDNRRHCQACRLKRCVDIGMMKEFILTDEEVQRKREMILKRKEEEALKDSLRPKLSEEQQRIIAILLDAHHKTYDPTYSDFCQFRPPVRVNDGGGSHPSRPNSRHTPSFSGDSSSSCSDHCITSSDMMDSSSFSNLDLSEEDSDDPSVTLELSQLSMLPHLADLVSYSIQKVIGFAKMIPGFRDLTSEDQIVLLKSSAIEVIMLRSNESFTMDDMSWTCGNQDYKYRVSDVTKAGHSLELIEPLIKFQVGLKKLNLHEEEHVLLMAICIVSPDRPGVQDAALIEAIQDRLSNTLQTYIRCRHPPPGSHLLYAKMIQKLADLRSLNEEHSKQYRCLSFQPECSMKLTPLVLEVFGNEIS
Androgen receptor (Homo sapiens), sequence (P10275 whole entry, looked up): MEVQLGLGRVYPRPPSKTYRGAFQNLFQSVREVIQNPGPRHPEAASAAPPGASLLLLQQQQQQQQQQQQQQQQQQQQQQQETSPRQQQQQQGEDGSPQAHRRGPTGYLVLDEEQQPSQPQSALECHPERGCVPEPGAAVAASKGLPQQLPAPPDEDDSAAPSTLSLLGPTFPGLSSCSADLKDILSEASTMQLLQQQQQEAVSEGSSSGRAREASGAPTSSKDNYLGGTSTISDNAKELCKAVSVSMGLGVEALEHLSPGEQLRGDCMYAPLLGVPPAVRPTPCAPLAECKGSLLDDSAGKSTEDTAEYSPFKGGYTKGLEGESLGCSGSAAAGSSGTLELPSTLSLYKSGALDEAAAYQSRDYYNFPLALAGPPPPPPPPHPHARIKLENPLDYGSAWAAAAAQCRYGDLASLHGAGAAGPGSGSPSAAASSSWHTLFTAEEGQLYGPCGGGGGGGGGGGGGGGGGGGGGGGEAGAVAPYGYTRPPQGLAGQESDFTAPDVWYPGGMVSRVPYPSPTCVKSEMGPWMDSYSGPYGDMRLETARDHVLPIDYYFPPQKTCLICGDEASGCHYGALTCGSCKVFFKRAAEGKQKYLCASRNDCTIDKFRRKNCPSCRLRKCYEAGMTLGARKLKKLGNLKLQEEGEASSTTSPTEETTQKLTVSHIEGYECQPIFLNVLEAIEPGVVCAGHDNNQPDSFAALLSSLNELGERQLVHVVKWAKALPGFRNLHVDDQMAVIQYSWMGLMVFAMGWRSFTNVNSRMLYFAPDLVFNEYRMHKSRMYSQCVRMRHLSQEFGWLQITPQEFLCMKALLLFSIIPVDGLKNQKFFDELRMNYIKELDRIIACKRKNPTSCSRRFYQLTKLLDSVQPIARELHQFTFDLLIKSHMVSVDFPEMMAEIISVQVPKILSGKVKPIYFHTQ

Regarding `Nc1ccccc1[N+](=O)[O-]`, the Potency result in test [1], in test [2], in [3], in test [5], in test [6] and in test [10] was “inactive” each time. The result in test [4], in [7], in test [8] and in test [11] was inactive. Also, in test [9], the max response is 35.9%.

In the case of `CC1CCCO1` (stereo not drawn), the Potency entry in [1], in test [2], in [3], in test [5], in test [6] and in [10] was “inactive” in each case. Further, the call in test [7], in test [12] and in test [13] was inactive. The max response in test [9] came to 6.05%.

On to `COC(=O)c1ccccc1`, for which the Potency result in test [1], in test [3], in [5] and in test [6] was “inactive” each time. The compound was called inactive in test [7], in [14], in test [11], in test [12] and in test [13]. In test [9], the max response worked out at 19.3%.

Turning to `CC1=C(/C=C/C(C)=C/C=C/C(C)=C\C=O)C(C)(C)CCC1`, the Potency in test [3] is 31.6 µM (active); in test [6], 50.1 µM (active). For the same compound, the call in test [7], in test [12] and in test [13] was inactive. For the same compound, the activation in test [15] was 1.42% (inactive).

As for `CC/C(C)=N/O`, the Potency entry in test [1], in test [3] and in test [6] was “inactive” in each case. In addition, the compound was classed as inactive in test [7], in test [8], in test [12] and in test [13]. In [15], the activation is 3.82% (inactive).

Take `CC(O)CC(C)O` (stereo not drawn): the Potency entry in test [1], in [2], in test [3], in test [5] and in test [6] was “inactive” in each case. For the same compound, the compound was called inactive in test [4], in [16], in [14], in test [11], in test [12] and in test [13]. Besides, the activation in test [15] was 0.893% (inactive). In [9], the max response is 7.44%.

As to `O=Cc1ccc(CO)o1`, the Potency result in test [1], in test [3] and in [6] was “inactive” in each case. Besides, the compound was classed as inactive in [4], in [17], in test [16], in [14], in test [12] and in [13].

Regarding `C=C(C)C(=O)OCCCCCCCCCC`, the Potency result in test [1], in test [2], in test [3], in test [5] and in [6] was “inactive” in each case. The compound was called inactive in test [4], in test [17], in test [16], in test [8], in test [14] and in test [11]. Besides, the call in [12] and in [13] was inactive. Further, in [15], the activation is 8.77% (inactive).

`Cc1cccc(Br)c1`: the Potency entry in test [1], in [2], in [3], in test [5] and in [6] was “inactive” throughout. Also, the outcome in test [4], in [8] and in test [14] was inactive. In addition, in [15], the activation was -2.46% (inactive).

In the case of `CCCOCC(C)OCC(C)O` (stereo not drawn), the Potency entry in test [1], in test [2], in [5], in test [6] and in [10] was “inactive” throughout. Moreover, the compound was classed as inactive in test [4], in [19], in test [16], in [8], in test [12] and in [13]. For the same compound, in test [18], the activation is 12.1% (inactive). The max response in test [9] is -11.5%.

For the compound `CC1CCC2CC1C2(C)C` (stereo not drawn), the Potency entry in test [1], in test [2], in [3], in [5] and in [6] was “inactive” each time. The call in test [16], in test [8], in [14] and in [11] was inactive. Further, in [15], the activation is -2.14% (inactive).
